Screening results (PubChem)
uPA generation – qHTS for Inhibitors of Cell Surface uPA Generation; cell surface uPA generation assay, qHTS; Potency, µM (titrated, usually from 38.3 µM), for inactives: at the top dose activity change, negative = inhibition, actives largely listed as inhibitors; 0.31% of 330,000 active; active = well fitted inhibition curve with a large enough effect; inconclusive = small, poorly fitted or top-dose-only effect; inactive = no such curve, though single readings can be large or run the other way; tested in mouse RAW 264.7 cells; note: potency is the fitted concentration of half-maximal effect; % is set by controls: 0 for no effect and ±100 for the full control effect; nearly all actives have a fitted effect of over 55% in size
RGS4 inh – Inhibitors of Regulator of G Protein Signaling (RGS) 4: qHTS; Regulator of G-protein signaling 4 (Homo sapiens), P49798; Transcreener GDP fluorescence polarization, RGS4-accelerated GTP hydrolysis; Potency, µM (top dose mostly 114 µM), for the others: at the highest dose activity change, negative = inhibition, usual class: inhibitors; 0.039% of 390,000 active; active = well fitted inhibition curve with a large enough effect; inconclusive = small, poorly fitted or top-dose-only effect; inactive = no such curve, though single readings can be large or run the other way; note: potency is the fitted concentration of half-maximal effect; % is set by controls: 0 for no effect and ±100 for the full control effect; nearly all actives have a fitted effect of over 75% in size
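MLSMR compounds (23 nl, pin-transferred) preincubated 10 min at room temperature with a 500nM (2x) first reagent, then RGS4 at 900nM (2x) plus Transcreener GDP mix added; fluorescence polarization (620/688 nm) read before and after 90 min at 30 °C.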
D3 antag – qHTS of D3 Dopamine Receptor Antagonist: qHTS; max response, negative = inhibition, %; D3R cells, DiscoveRx beta-arrestin luminescence, antagonist mode; stronger effect = lower value; D(3) dopamine receptor (Homo sapiens), P35462; AID 652054, 2013; 2.5% of 360,000 active; in the data active = max response below about -50%; inconclusive = no clear call, values can overlap the other calls; note: % is set by controls: 0 for no effect and ±100 for the full control effect
Target sequence (P35462 whole entry, looked up): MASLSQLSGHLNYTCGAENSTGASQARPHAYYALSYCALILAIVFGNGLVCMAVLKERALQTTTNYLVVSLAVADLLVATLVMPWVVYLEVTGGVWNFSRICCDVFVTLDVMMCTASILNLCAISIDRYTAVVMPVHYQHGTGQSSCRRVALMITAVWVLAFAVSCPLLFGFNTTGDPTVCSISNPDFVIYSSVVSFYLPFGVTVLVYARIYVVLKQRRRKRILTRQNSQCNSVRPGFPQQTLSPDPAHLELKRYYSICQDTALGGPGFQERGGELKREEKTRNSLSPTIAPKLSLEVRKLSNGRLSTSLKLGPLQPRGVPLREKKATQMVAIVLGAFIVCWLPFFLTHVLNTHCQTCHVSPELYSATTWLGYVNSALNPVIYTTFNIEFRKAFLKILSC
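Cells expressing the human receptor were seeded at 1500 cells/well, incubated overnight at 37 degrees C in 5% CO2, then exposed to library compounds with dopamine controls for 90 minutes at 37 degrees C before luminescent detection.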
DRD3 agonist – qHTS of D3 Dopamine Receptor Agonist: qHTS; D(3) dopamine receptor (Homo sapiens), P35462; D3R DiscoveRx beta-arrestin cells, luminescence, 90 min; max activation, %; 0.58% of 410,000 active; AID 652048, 2013; in the data active = max activation above about 30%; note: 0% is about no effect
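Cells at 1500/well, incubated overnight, then treated with pinned compounds (dopamine as control) for 90 min at 37 degrees C. DiscoveRx reagent added for 30 - 60 minutes at room temperature; luminescence read.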
* = called active by the depositor; ? = inconclusive; / = not tested or not shown; [ ] = remark or other dose. A selection: hits, their analogues and other compounds. The true share with any hit is near 3.1%.

SMILES	uPA generation	RGS4 inh	D3 antag	DRD3 agonist
Cn1cnnc1Sc1ccc(/C=C/C(=O)c2ccc(O)cc2)cc1[N+](=O)[O-]	8.9µM*	-42%	?	-4
COc1ccc(NC(=O)c2nc(S(=O)(=O)Cc3cccc(C)c3)ncc2Cl)c(OC)c1	?	-18%	-116*	-9
C=CCc1ccccc1OCCCCN1CCCC1	7%	-3%	-83*	-12
O=C(NC1CC(=O)N(c2cccc(F)c2)C1)c1ccc2c(c1)OCO2 (configuration not stated)	/	-12%	/	-36
Cc1c2cnn(-c3ccccc3)c(=O)c2c(C)n1CC(=O)Nc1ccccc1Br	/	1%	/	1
CCCc1ccc(OCCNC(C)=O)cc1	-11%	19%	-21	-1
O=C(Nc1ccccc1)Nc1nnc([C@@H]2C[C@H](O)[C@@H](CO)O2)s1	/	/	-68*	-12
C[C@H]1CNC(=O)c2c(C(=O)Nc3ccc(CNC(=O)OC(C)(C)C)cc3)ncn21	/	/	112	34*
C=CCN(C(C(=O)OC)C(C)C)S(=O)(=O)C=C (configuration not stated)	/	3%	/	/
CC(C)Oc1cc(F)ccc1-c1cc(C(=O)NCC2CCCCC2)[nH]n1	/	/	-83*	-11
CCCCCCCCCCCCCCCC(=O)O[C@@H]1[C@@H](O)[C@@H](O)[C@@H]([C@H](NC(=O)[C@@H]2C[C@@H](CCC)CN2C)[C@H](C)Cl)O[C@@H]1SC	/	/	/	-25
CC(C)Oc1ccc(CN2CCC2(C)C(=O)Nc2cccc3cccnc23)cc1 (configuration not stated)	/	/	-92*	-22
Cc1cccc(NC(=O)Cn2c(=O)n(Cc3ccccc3)c(=O)c3sc4ccccc4c32)c1	/	6%	/	-9
COC(=O)c1ccc(CC(=O)c2ccc(O)cc2O)o1	-2%	-22%	107	10
C[C@H](CCCC/C=C/C(=O)O)O[C@@H]1O[C@@H](C)[C@H](O)C[C@H]1O	-4%	-10%	3	44*
CC(=O)Nc1nnc(SCc2ccc(F)cc2)s1	1%	0%	-5	-2
Cc1c(NC(=O)CC(O)(C(F)(F)F)C(F)(F)F)c(=O)n(-c2ccccc2)n1C	3%	32%	-13	2
COc1cc(/C=C/C(=O)OCC(=O)N2CCC(C)CC2)ccc1O	-9%	-17%	-21	-10
CCN(CC)S(=O)(=O)c1cc([N+](=O)[O-])ccc1NNC(=O)Nc1ccccc1OC	4%	-20%	-86*	-5
Cc1ccc(N2CCN(C(=O)C3CCN(S(=O)(=O)c4ccc5c(c4)oc(=O)n5C)CC3)CC2C)cc1 (configuration not stated)	/	27%	/	-7
Cc1c(-c2nsc(NC(=O)c3cccs3)n2)nnn1-c1ccc(Br)cc1	/	-41%	/	-20
COc1ccc2c(c1)CC/C(=C\Nc1ccc3c(c1)OCO3)C2=O	?	-37%	-3	-4
Clc1cc(Br)ccc1OCCN1CCOCC1	0%	-1%	?	-15
COc1ccc(N2CCN(C(c3ccccc3)c3nnnn3C(C)C)CC2)cc1 (configuration not stated)	/	-10%	/	/
C=CC[n+]1c(-c2ccc(C)cc2)csc1Nc1ccc(NC(C)=O)cc1	7.1µM*	5%[56.9 µM]	8	2
SMILES	uPA generation	RGS4 inh	D3 antag	DRD3 agonist
Cc1ccc(-c2noc(CCC(=O)Nc3ccc(F)cc3Cl)n2)cc1	/	-20%	/	-8
CCC(C)[C@H](NC(=O)NC1CCN(Cc2ccccc2)CC1)C(=O)OC (some centres not stated)	/	-3%	-50*	-38
CCCNC(=O)C1(C)CCCN(Cc2csc3ccccc23)C1 (configuration not stated)	/	/	-53*	-10
Cc1nc(C#N)c(N/N=C/c2c(F)cccc2Cl)o1	-2%	-44%	-64*	-2
COc1cccc(C(c2sc3nc(-c4ccco4)nn3c2O)N2CCN(C)CC2)c1 (configuration not stated)	/	-15%	/	7
COc1ccccc1Cn1c(SCC(=O)C(C)(C)C)nc2ccccc2c1=O	/	2%	/	-7
COc1ccc(C2=NOC(C(=O)NCC(C)C)C2)cc1 (configuration not stated)	/	-8%	-90*	-2
Fc1ccc(NC(=S)NNc2ncc(C(F)(F)F)cc2Cl)c(F)c1	-6%	-47%	-75*	5
